From the supplement of paper PMC12645437, “Orthogonal IMiD-Degron Pairs Induce Selective Protein Degradation in Cells” (ACS Chemical Biology, 2025)
Whole data set: some 8,300 sequences, median “log2 fold change of degron read counts, EGFP-low vs EGFP+ sorted cells (limma voom), compound-induced degradation” near -1.1, cut for the highest 2% near 3.2. Many of the other results were omitted from the sample, so the highest values are more common in it than they were.

T1: CRBN, Q96SW2
T1 chain: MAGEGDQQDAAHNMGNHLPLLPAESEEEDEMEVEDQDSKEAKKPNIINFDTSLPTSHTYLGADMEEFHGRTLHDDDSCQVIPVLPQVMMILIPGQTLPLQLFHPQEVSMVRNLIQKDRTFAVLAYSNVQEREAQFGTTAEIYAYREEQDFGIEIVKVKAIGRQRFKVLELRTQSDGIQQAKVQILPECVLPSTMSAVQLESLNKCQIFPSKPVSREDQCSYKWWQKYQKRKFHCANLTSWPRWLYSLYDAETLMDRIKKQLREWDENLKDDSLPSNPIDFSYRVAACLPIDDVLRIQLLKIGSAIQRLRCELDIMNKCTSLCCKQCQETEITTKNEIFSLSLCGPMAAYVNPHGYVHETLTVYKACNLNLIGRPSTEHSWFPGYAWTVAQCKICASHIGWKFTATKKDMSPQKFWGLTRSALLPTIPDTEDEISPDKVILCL

B1: 46F_47G_49D_50Q_52G_53A_54W_55F_67L_, Q9UKT9 (peptide)
chain: FGCDQCGAWFTQKGNLLRHIKL
B2: 46F_47M_49E_50I_52G_53H_54Q_55F_67L_, Q9UKT9 (peptide)
chain: FMCEICGHQFTQKGNLLRHIKL
B3: 46F_47C_49N_50Q_52G_53R_54V_55F_67L_, Q9UKT9 (peptide)
chain: FCCNQCGRVFTQKGNLLRHIKL
B4: 46F_47L_49N_50Q_52G_53R_54C_55F_67L_, Q9UKT9 (peptide)
chain: FLCNQCGRCFTQKGNLLRHIKL
B5: 46F_47V_49P_50Q_52G_53A_54I_55F_67L_, Q9UKT9 (peptide)
chain: FVCPQCGAIFTQKGNLLRHIKL
B6: 46F_47W_49P_50I_52G_53A_54S_55F_67L_, Q9UKT9 (peptide)
chain: FWCPICGASFTQKGNLLRHIKL
B7: 46F_47Q_49P_50I_52G_53A_54S_55F_67L_, Q9UKT9 (peptide)
chain: FQCPICGASFTQKGNLLRHIKL
B8: 46F_47C_49D_50I_52G_53A_54S_55F_67L_, Q9UKT9 (peptide)
chain: FCCDICGASFTQKGNLLRHIKL
B9: 46F_47W_49D_50I_52G_53A_54S_55F_67L_, Q9UKT9 (peptide)
chain: FWCDICGASFTQKGNLLRHIKL
B10: 46F_47N_49P_50I_52G_53A_54S_55F_67L_, Q9UKT9 (peptide)
chain: FNCPICGASFTQKGNLLRHIKL
B11: 46F_47K_49P_50I_52G_53A_54S_55F_67L_, Q9UKT9 (peptide)
chain: FKCPICGASFTQKGNLLRHIKL
B12: 46F_47L_49P_50I_52G_53A_54S_55F_67L_, Q9UKT9 (peptide)
chain: FLCPICGASFTQKGNLLRHIKL
B13: 46F_47E_49D_50I_52G_53A_54S_55F_67L_, Q9UKT9 (peptide)
chain: FECDICGASFTQKGNLLRHIKL
B14: 46F_47D_49P_50I_52G_53A_54S_55F_67L_, Q9UKT9 (peptide)
chain: FDCPICGASFTQKGNLLRHIKL
B15: 46F_47Q_49D_50I_52G_53A_54S_55F_67L_, Q9UKT9 (peptide)
chain: FQCDICGASFTQKGNLLRHIKL
B16: 46F_47Y_49P_50I_52G_53A_54S_55F_67L_, Q9UKT9 (peptide)
chain: FYCPICGASFTQKGNLLRHIKL
B17: 46F_47A_49N_50Q_52G_53H_54Q_55F_67L_, Q9UKT9 (peptide)
chain: FACNQCGHQFTQKGNLLRHIKL
B18: 46F_47R_49N_50V_52G_53A_54Q_55F_67L_, Q9UKT9 (peptide)
chain: FRCNVCGAQFTQKGNLLRHIKL
B19: 46F_47N_49P_50I_52G_53H_54Y_55F_67L_, Q9UKT9 (peptide)
chain: FNCPICGHYFTQKGNLLRHIKL
B20: 46F_47F_49S_50V_52G_53H_54K_55F_67L_, Q9UKT9 (peptide)
chain: FFCSVCGHKFTQKGNLLRHIKL
B21: 46F_47C_49S_50V_52G_53H_54V_55F_67L_, Q9UKT9 (peptide)
chain: FCCSVCGHVFTQKGNLLRHIKL
B22: 46F_47H_49P_50I_52G_53A_54S_55F_67L_, Q9UKT9 (peptide)
chain: FHCPICGASFTQKGNLLRHIKL
B23: 46F_47G_49P_50I_52G_53A_54S_55F_67L_, Q9UKT9 (peptide)
chain: FGCPICGASFTQKGNLLRHIKL
B24: 46F_47F_49P_50I_52G_53A_54S_55F_67L_, Q9UKT9 (peptide)
chain: FFCPICGASFTQKGNLLRHIKL
B25: 46F_47F_49N_50I_52G_53A_54S_55F_67L_, Q9UKT9 (peptide)
chain: FFCNICGASFTQKGNLLRHIKL
B26: 46F_47T_49P_50I_52G_53A_54S_55F_67L_, Q9UKT9 (peptide)
chain: FTCPICGASFTQKGNLLRHIKL
B27: 46F_47I_49D_50I_52G_53A_54R_55F_67L_, Q9UKT9 (peptide)
chain: FICDICGARFTQKGNLLRHIKL
B28: 46F_47G_49N_50V_52G_53A_54W_55F_67L_, Q9UKT9 (peptide)
chain: FGCNVCGAWFTQKGNLLRHIKL

Target: T1, CRBN, Q96SW2
Test: log2 fold change of degron read counts, EGFP-low vs EGFP+ sorted cells (limma voom), compound-induced degradation; higher = more compound-induced degradation of the degron-EGFP fusion; degrons are variants of IKZF1/3 zinc finger 2; compound dose not given here
Settings: Jurkat, 18 h
[1] = compound: compound 19 (5-tert-butyl-thalidomide)
[2] = compound: compound 22 (5-morpholino-thalidomide)
[3] = compound: compound 33 (diphenyl IMiD analogue)
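Further: pooled lentiviral library of zinc finger degron-EGFP fusions in mCherry-positive Jurkat cells, FACS-sorted after compound exposure, with degron abundance counted by next-generation sequencing.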

Row | Sequence | log2 fold change of degron read counts [1] | log2 fold change of degron read counts [2] | log2 fold change of degron read counts [3] | log2 fold change of degron read counts (compound: thalidomide)
1 | B1 | -2.44 | -2.82 | -1.38 | -2.3
2 | B2 | -3.75 | -3.29 | -1.95 | -1.87
3 | B3 | -2.29 | -2.57 | -2.1 | -2.12
4 | B4 | -1.41 | -1.61 | -3.08 | -2.11
5 | B5 | -2.01 | -1.63 | -0.464 | -0.946
6 | B6 | 3.29 | 3.64 | 2.28 | 1.35
7 | B7 | 2.55 | 2.88 | 2.76 | 3.79
8 | B8 | 2.32 | 1.84 | 0.871 | 0.402
9 | B9 | 3.28 | 3.69 | 1.52 | -0.347
10 | B10 | 2.84 | 1.58 | 1.33 | 0.876
11 | B11 | 1.49 | -0.57 | -1.45 | 0.422
12 | B12 | 1.51 | 0.569 | 1.64 | 1.57
13 | B13 | 0.774 | -2.24 | -0.436 | -0.0103
14 | B14 | 3.04 | 1.06 | 1.22 | 1.9
15 | B15 | 1.07 | 1.92 | 1.15 | 2.99
16 | B16 | 3.25 | 3.43 | 2.54 | 1.24
17 | B17 | -2.48 | -3.06 | -3.27 | -2.92
18 | B18 | -1.54 | -1.19 | -0.656 | -0.561
19 | B19 | -1.6 | -1.7 | -1.47 | -1.44
20 | B20 | -1.05 | -2.36 | -2.5 | -2.6
21 | B21 | -1.81 | -2.39 | -2.47 | -2.11
22 | B22 | 2.77 | 2.54 | 2.08 | 0.926
23 | B23 | 3.27 | 2.28 | 2.49 | 1.31
24 | B24 | 3.26 | 3.18 | 2.18 | 1.74
25 | B25 | 2.16 | 2.55 | 1.2 | -0.157
26 | B26 | 2.17 | 3.02 | 2.88 | 3.23
27 | B27 | -0.557 | 1.75 | 0.63 | 1.41
28 | B28 | -1.56 | -2 | -0.753 | -1.74
